# Shown are actives, neighbours in structure and some others; about 2.3% of the full set was active somewhere.
# JMJD2E inh = blocks human JMJD2E demethylase activity. 230,000 compounds, 1.6% hits. Potency, µM (highest dose often 57.1 µM), for the others: at the top dose activity change, negative = inhibition, actives largely listed as inhibitors. JMJD2E catalytic domain, FDH-coupled NADH fluorescence (FDH is formaldehyde dehydrogenase). B2RXH2; active means well fitted inhibition curve with a large enough effect, not every such curve was filed as active; inconclusive means small, poorly fitted or top-dose-only effect, or another doubt; inactive means no such curve, though single readings can be large or run the other way;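 further: potency means the concentration at half of the fitted maximal effect; 0% = wells with enzyme and -100% = buffer wells without enzyme; nearly all actives have a fitted effect of over 50% in size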
# Target sequence (B2RXH2 1-337 limits assumed): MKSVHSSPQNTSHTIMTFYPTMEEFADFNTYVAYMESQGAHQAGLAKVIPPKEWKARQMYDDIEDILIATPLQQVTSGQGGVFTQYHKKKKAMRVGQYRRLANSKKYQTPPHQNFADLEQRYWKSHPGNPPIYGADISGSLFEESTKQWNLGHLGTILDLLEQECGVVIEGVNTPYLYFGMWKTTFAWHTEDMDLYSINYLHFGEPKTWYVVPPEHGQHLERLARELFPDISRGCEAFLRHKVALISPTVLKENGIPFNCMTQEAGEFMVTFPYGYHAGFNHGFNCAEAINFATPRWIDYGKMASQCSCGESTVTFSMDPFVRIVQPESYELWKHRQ
# HTT ATP protect = protects HTT-Q103 PC12 cells, measured by ATP; PC12 HTT-Q103 induced, cytoprotection, ATP luminescence, 40 h; Potency, µM (doses to about 56.4 µM), for inactives: cytoprotection (ATP increase), actives largely listed as activators; 230,000 compounds, 0.14% hits; AID 1471; further: potency means the concentration at half of the fitted maximal effect; % of control where 0% means no effect; nearly all actives have a fitted effect of over 45% in size
#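 Cells were plated at 1500 per well in phenol red-free DMEM with 5% equine and 5% calf serum. Tebufenozide (100 nM final) and compounds were added, then ATPlite reagent, and luminescence was read.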
# VDR inh = blocks the human vitamin D receptor | VDR-SRC2-3 peptide fluorescence polarization, 2 h | AID 504847 | Potency, µM, for inactives: max response, negative = inhibition, hits mostly inhibitors | P11473 | 400,000 compounds, 0.93% hits; further: potency means the concentration at half of the fitted maximal effect; on the % scale 0 is the no-effect control and ±100 the full control effect
#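 Two reagent solutions held at 4 deg C in the dark were dispensed, compounds pinned at 23 nl, and the mixture incubated 2 h at room temperature. Read-out: fluorescence polarization of VDR–SRC2-3 peptide binding.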
# FBPA coupling cs = coupling enzyme interference in Giardia aldolase counter-screen; coupling enzyme system counterscreen, AmpLite Red fluorescence; 290,000 compounds, 0.67% hits; activity change, negative = inhibition, % at 58.2 µM, hits read low; in the data active means activity change below about -30%; further: on the % scale 0 is the no-effect control and ±100 the full control effect
#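 Counterscreen lacking aldolase: glyceraldehyde-3-phosphate coupling-enzyme reagent preincubated 10 min at RT with compound (at 57.5 uM final), then substrate/coupling system with AmpLite Red added; fluorescence read at 525/598 nm after 20 min RT.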
# RGS12 GoLoco inh = blocks human Gai1 binding to RGS12 GoLoco peptide, red readout; P63096; Gai1:RGS12 GoLoco peptide FP, rhodamine, 10 min; Potency, µM (series often up to 61.6 µM), inactives show at the top dose activity, negative = inhibition, usual class: inhibitors; 230,000 compounds, 0.44% hits; active means well fitted inhibition curve with a large enough effect, not every such curve was filed as active; inactive means no such curve, though single readings can be large or run the other way; further: potency means the concentration at half of the fitted maximal effect; on the % scale 0 is the no-effect control and ±100 the full control effect; nearly all actives have a fitted effect of over 30% in size
# Target sequence (P63096 whole entry, looked up): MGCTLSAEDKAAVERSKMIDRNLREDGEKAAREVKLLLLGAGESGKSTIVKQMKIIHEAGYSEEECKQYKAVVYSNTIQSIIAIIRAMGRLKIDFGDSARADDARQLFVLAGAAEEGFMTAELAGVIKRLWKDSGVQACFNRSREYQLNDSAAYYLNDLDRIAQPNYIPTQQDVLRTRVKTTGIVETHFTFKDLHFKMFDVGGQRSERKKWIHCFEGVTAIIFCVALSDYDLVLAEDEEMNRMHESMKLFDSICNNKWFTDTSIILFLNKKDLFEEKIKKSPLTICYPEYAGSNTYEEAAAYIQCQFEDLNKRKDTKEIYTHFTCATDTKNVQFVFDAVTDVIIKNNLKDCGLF
# HTT aggregate = mutant huntingtin aggregation inhibition. PC12 HttQ103-GFP aggregates, Acumen cytometry, 40 h. Potency, µM (highest dose often 46.1 µM), for inactives: top-dose activity change, negative = inhibition, usual class: inhibitors. 220,000 compounds, 1.1% hits. AID 1688; further: potency means the concentration at half of the fitted maximal effect; on the % scale 0 is the no-effect control and ±100 the full control effect; nearly all actives have a fitted effect of over 60% in size
#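 Steps: seed 1500 PC12 HTTQ103-GFP cells/well; add tebufenozide, 100 nM final; add compound titration; add ATPLite reagent; quantify GFP aggregates by laser scanning cytometry.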
# * = called active by the depositor; u = inconclusive; x = no result shown; [ ] = dose if it differs, or a comment. Unless noted, the call rests on the fitted dose curve; in most records, active means well fitted curve in the direction sought with a large enough effect; inconclusive means small, poorly fitted or top-dose-only effect, or another doubt; inactive means no such curve, though single readings can be large; an effect the other way counts as inactive or inconclusive.
SMILES,JMJD2E inh,HTT ATP protect,VDR inh,FBPA coupling cs,RGS12 GoLoco inh,HTT aggregate
Cc1ccc(OCCNS(=O)(=O)c2ccc(N3CCCC3=O)cc2)cc1,10%,18%[10 µM],0%,4,-3%,11µM*
C/C(=N\N=C(/N)SC1CC(=O)N(c2ccc(Br)cc2)C1=O)c1cccs1 (centres undefined),-3%,1%,12%,0,1%,15%
Cc1cccc(N2CCN(C(=O)C3CCCN(S(=O)(=O)c4ccc5c(c4)oc(=O)n5C)C3)CC2)c1C (centres undefined),x,x,-13%,x,x,x
Cn1nc(C(F)(F)F)cc1Oc1ncc(C(F)(F)F)cc1Cl,1%,0%[10 µM],1.4µM*,-1,-2%,-5%
O=C(CC(Nc1cccc(Cl)c1Cl)C(=O)O)c1ccccc1 (centres undefined),u,20%,u,11,-15%,10%[9.22 µM]
O=C1CCC(=O)c2ccc3c4c(ccc1c24)CC3,x,x,-6%,x,x,x
CCN(CC)c1ccc(NC(=O)c2ccc(=O)[nH]c2)cc1S(=O)(=O)Nc1ccccc1OC,u,-58%,32µM*,-5,15%,24%
CCn1c(CNc2ccc(C(=O)O)cc2)nc2ccccc21,0%,-17%,-8%,8,4%,-10%
Oc1ccccc1N=Cc1c(O)ccc2ccccc12,25µM*,9%[10 µM],-16%,-27,26%,-10%[9.22 µM]
O=C(Nc1ccc(-c2nc3ccccc3s2)c(O)c1)c1ccc(Br)cc1,x,x,-12%,x,x,x
NC(=O)N/N=C/c1ccccc1OC(=O)c1cc2ccccc2oc1=O,x,x,-2%,0,x,x
NNc1ncnc2c1cnn2-c1ccccc1,u,-35%,7%,-4,0%,22µM*
O=C(/C=C/c1ccccc1)NC(NC(=S)Nc1cc(Cl)ccc1Cl)C(Cl)(Cl)Cl (centres undefined),4%,-31%,13%,1,-6%,2.8µM*
O=C(NC1CCCC1)C(c1ccc(Cl)cc1)N1CCc2ccccc21 (centres undefined),4%,-10%,89µM*,1,0%,-1%
COC(=O)C/C=C\[C@@H](C)[C@@H](/C=N\O[C@@H](C)CN1CCCc2nc(C)c(C)cc21)OC,x,-13%[10 µM],x,3,x,x
Nc1nc(-c2nn(Cc3ccccc3F)c3ncccc23)ncc1C1CC1,x,x,-14%,0,x,x
N#CC(Cc1ccc(O)c(O)c1)C(=O)N1CCc2ccccc21 (centres undefined),20µM*,x,x,x,9%,x
CCOC(=O)N1CCC(N2C(=O)c3ccccc3C2Nc2ccc(S(=O)(=O)N3CCOCC3)cc2)CC1 (centres undefined),9%,-18%,-21%,2,-1%,-9%
CCNc1cc(Nc2c(C)n(C)n(-c3ccccc3)c2=O)c([N+](=O)[O-])c2nonc12,1%,10%[10 µM],14%,0,-1%,8%[9.22 µM]
CCCCn1c(N)c(N(CCOC)C(=O)c2ccc(C)o2)c(=O)[nH]c1=O,x,x,-25%,x,x,x
CCOC(=O)c1cccc(NC(=O)c2sc3nc[nH]c(=O)c3c2C)c1,x,x,6%,x,x,x
Cn1c(Sc2ccc([N+](=O)[O-])cc2C(F)(F)F)nnc1-c1ccccc1,-4%,-30%,-5%,3,-3%,-7%
CCOc1ccccc1CNC(=O)Cn1cc2c(n1)-c1c(oc(C(=O)N3CCCC3)c1C)CC2,x,x,-1%,x,x,x
Cc1cc(C)c2c(=O)n(CC(=O)NCCCN3CCOCC3)sc2n1,u,6%[10 µM],u,3,32µM*,-8%
CCC(=O)Nc1sc2c(c1C(=O)Nc1ccc(Br)cc1)CCCCC2,x,x,14µM*,x,x,x
SMILES,JMJD2E inh,HTT ATP protect,VDR inh,FBPA coupling cs,RGS12 GoLoco inh,HTT aggregate
Cc1ccc(NC(=S)c2ccncc2)c(C)c1,x,x,35µM*,0,x,x
COc1cc2ncnc(NCc3ccc(C)o3)c2cc1OC,-26%,-79%,0%,0,31%,17%[9.22 µM]
CN(C)S(=O)(=O)c1cccc(-n2sc3ccccc3c2=O)c1,3.5µM*,6%[10 µM],32µM*,4,14µM*,31%
Fc1ccc(Nc2nc(-c3ccoc3)nc3ccccc23)cc1,x,-40%,16µM*,1,25%,x
CC(NC(=O)c1cc(-c2ccc(O)cc2)on1)c1ccccc1 (centres undefined),x,-20%,x,x,x,x
Fc1ccc(Nc2ccnc(-c3ccc4c(c3)OCO4)n2)cc1,x,-36%,40µM*,-3,3%,x
CCOC(=O)C1(C)C=C(Nc2ccc(O)cc2)C(=O)N1c1ccc(O)cc1 (centres undefined),0%,8%[10 µM],-18%,-49*,-16%,17%[9.22 µM]
CN(C(=O)COC(=O)CSc1ccc([N+](=O)[O-])cc1)c1ccccc1,x,x,89µM*,x,x,x
COC(=O)N1[C@H](C)C=C[C@]1(Cc1ccccc1)C(=O)NCc1ccc(N(C)C)cc1,18µM*,-50%,x,-2,-6%,x
O=C(On1c(-c2ccccc2)nc2ccccc2c1=O)c1ccco1,20µM*,-23%,-24%,-3,15%,-9%
COc1ccc(C(=O)Oc2cc(N)n(S(=O)(=O)c3ccccc3)n2)cc1,1%,0.71µM*,-19%,1,-1%,u
CCOC(=O)c1c(NC(=O)C2c3ccccc3Oc3ccccc32)sc(C(=O)N(CC)CC)c1C,2%,-10%,71µM*,-9,4%,u
O=C(O)COc1cccc2ccccc12,u,-9%,9%,7,-13%,15%
N#C/C(C(=O)Nc1ccc(Cl)cc1)=C(/S)Nc1ccccc1,x,x,u,7,x,x
Cc1ccc2c(c1)N(CC(=O)NCCN1CCOCC1)C(=O)CO2,x,-7%,x,x,x,x
COc1ccccc1NC(=O)c1c(Nc2ccccc2F)sc(C(=O)Nc2cccc(Cl)c2)c1N,-2%,6%[10 µM],-16%,-5,13%,-5%
CCN(CC)C(=O)CSc1nc2c(sc(=S)n2-c2ccccc2)c(=O)n1-c1ccc(OC)cc1OC,x,x,25µM*,0,x,x
CCC(CO)[n+]1c(C)cc(/C=C2\Sc3ccccc3N2Cc2ccccc2)cc1C (centres undefined),-11%,-66%[10 µM],-2%,-12,96%,20µM*
CC(C)Cc1nn2c(=O)cc(COC(=O)c3cccc(NC(=O)CCc4ccccc4)c3)nc2s1,x,x,12%,x,x,x
O=C(Nc1sc2c(c1C(=O)Nc1cccc(Cl)c1)CCCC2)c1cccs1,x,x,25µM*,x,x,x
CCOC(=O)C(CCc1ccccc1)NC(C)C(=O)N1CCCC1C(=O)O (centres undefined),-29%,-6%,5%,5,5%,x
Cc1cc(C)cc(NC(=S)Nc2cccc3cnccc23)c1,20µM*,-13%[10 µM],-9%,-36*,4%,1%
COc1ccccc1N1C[C@@H]2C[C@@H](c3ccco3)N3CCC[C@@]23C1=O,0%,-178%,21%,1,3%,7.1µM*
Cc1ccc(S(=O)(=O)NCc2ccc3[nH]c(C)cc3c2)cc1,-2%,9%,-10%,-8,-1%,-4%
Oc1ccccc1N=Nc1ccccc1O,32µM*,-63%[10 µM],11%,-2,8%,u
